# Potency and affinity values are given separately.
# Experiment: loss of vesicle association with mouse CD8+ T cells – mouse 2C CD8+ T cells, flow cytometry, dose response (AID 485284);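 note: drosophila derived vesicles carrying Ld MHC with QL9 peptide plus B7-1 and ICAM-1; vesicle binding seen as anti-B7-1 PE fluorescence on CD8 gated cells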
# Conditions: 2C mouse CD8+ T cell-exosome binding; at 45 µM (top of the series)
row,Compound,"binding remaining, % of control [%]"
1,O=C(CN1C(=O)NC2(CCCCCC2)C1=O)N1CCN(c2ccccc2)CC1,158
2,COc1ccc(CNC(=O)COC(=O)CCN2C(=O)C3CC=CCC3C2=O)cc1OC (stereo not drawn),190
3,COc1ccccc1NS(=O)(=O)c1ccc(C)c(NC(=O)c2ccc(S(=O)(=O)N3CCCCCC3)cc2)c1,134
4,COc1ccc(Nc2ccccc2N)cc1,182
5,CCOC(=O)C1(CC2CCCCO2)CCN(S(=O)(=O)c2ccc(C)s2)CC1 (stereo not drawn),105
6,COc1ccc(N2C(=O)CC(Sc3ncn[nH]3)C2=O)c(OC)c1 (stereo not drawn),135
7,COC(=O)CN1C(=S)N(C)C(=O)C1CC(=O)Nc1ccccc1 (stereo not drawn),123
8,C/C(=N\NC(=O)c1ccco1)c1cc2ccccc2o1,160
9,CCCCn1c(N)c(N(CCOC)C(=O)C2CC(=O)N(c3ccc(CC)cc3)C2)c(=O)[nH]c1=O (stereo not drawn),17.2
10,CCCc1nnc(NC(=O)c2ccc(S(=O)(=O)N(C)c3ccccc3OC)cc2)s1,142
11,O=C(N/N=C/c1cccc(OC(=O)c2ccccc2Cl)c1)c1cccnc1,168
12,COc1ccc(-c2cc(CNS(=O)(=O)c3ccc(NC(C)=O)cc3)on2)cc1,101
13,Cc1cccc(OCC(=O)Nc2ccccc2C(=O)N2CCOCC2)c1,161
14,NC(=O)CCS(=O)(=O)CCN1CCN(S(=O)(=O)c2ccc3c(c2)CCC3)CC1,170
15,CCCCOc1ccc(C(=O)NCC(=O)N2CCN(C(=O)c3ccco3)CC2)cc1,23.6
16,COc1ccccc1NC(=O)Cn1cnc2sc(C)c(S(=O)(=O)N3CCCCC3)c2c1=O,115
17,COc1ccc(C(O)c2coc3ccc(O)c(CN(C)C)c23)cc1 (stereo not drawn),113

row,Compound,"binding remaining, % of control [%]"
1,c1ccc(COc2ccc(OCCN3CCCCC3)cc2)cc1,112
2,CN(CC(=O)Nc1cccc(F)c1)C(=O)c1ccc(S(=O)(=O)N2CCCC2)cc1,21.6
3,CN(C)S(=O)(=O)c1cccc(-n2sc3ccccc3c2=O)c1,73.9
4,Cc1ncc([N+](=O)[O-])n1Cc1cccc(F)c1,40.3
5,Cn1c(CNC(=O)CNC(=O)c2ccc(F)cc2)cc(=O)n(C)c1=O,99.6
6,Cc1ccccc1C(=O)NCC(=O)N1CCN(C/C=C/c2ccccc2)CC1,42.6
7,CN1CCN(S(=O)(=O)c2cccc(C(=O)Nc3cc(C(F)(F)F)ccc3N3CCCCC3)c2)CC1,51.4
8,CCCNC(=O)NC(=O)CN1C(=O)NC(C)(c2ccc(C)cc2)C1=O (stereo not drawn),160
9,Cc1ccc(S(=O)(=O)Nc2c3ccccc3nc(=O)n2-c2ccccc2)cc1,71.8
10,C[N+]1(C)CC2([N+](=O)[O-])CC=C(Oc3ccccc3)C([N+](=O)[O-])(C2)C1 (stereo not drawn),24.8
11,Cc1ccc(C(C)C)c(OCC(=O)N2CCN(c3ncccn3)CC2)c1,17.4
12,COc1ccc(CC(=O)OCC(=O)N2CCN(S(=O)(=O)c3ccc(C)cc3C)CC2)cc1,102
13,COc1ccc(NC(=O)Cc2ccc(C)c(C)c2)cc1S(=O)(=O)N1CCCCC1,32.4
14,O=C(NNC(=S)NC(=O)c1ccco1)c1ccc(F)cc1,159
15,CCN(CC)C(=O)N1CCN(S(=O)(=O)c2ccc(C)cc2)CC1,112
16,O=C(/C=C/c1ccccc1Cl)NCCc1ccccc1,116

# — PubChem BioAssay AID485284 (NMMLSC, 2010)
